We go through 24 molecules from PubChem BioAssay AID1345085 (National Center for Advancing Translational Sciences (NCATS), 2018).

Results filed as inconclusive are left out. Activity calls are given as the source filed them. Calls follow the shape of the dose curve; as a rule, active = well fitted cell-killing curve with a large enough effect; inconclusive = small, poorly fitted or top-dose-only effect, or effect the other way; inactive = no such curve, though single readings can be large or run the other way.
% is scaled to controls: 0 for no effect and ±100 for the full control effect; potency is read from the fitted curve at half-maximal effect.

The test system of the test is Es-2. Description: Confirmatory qHTS for gynecologic anti-cancer compounds from libraries of approved drugs and bioactive compounds. Also: nearly all actives have a fitted effect of over 55% in size. To be noted: gynecologic cancer cell panel viability, ATPlite luminescence, 48 h; series mostly up to 57.6 µM. The gist of the method:
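Cells (1,000/well) plated 16 h, then exposed 48 h at 37 °C to 11 concentrations (1:3) from 57.5 uM to 0.977 nM. Viability by ATPlite luminescence after 15 min; IC50 derived, with HEK 293T used for selectivity index.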
Take `Cc1ccc(NC(=O)c2ccc(CN3CCN(C)CC3)cc2)cc1Nc1nccc(-c2cccnc2)n1`: the Potency result was “inactive”.
Still for that read-out and setting: the result for `CC1=C(/C=C/C(C)=C/C=C/C(C)=C/C(=O)Nc2ccc(O)cc2)C(C)(C)CCC1` reads 27.3 µM (active); that for `Cc1cc(CN2CCN(c3c(Br)cnc4nc(-c5ccc(N6CCN(C)CC6)cc5)[nH]c34)CC2)no1`, 7.69 µM (active); that for `COc1cccc2c1C(=O)c1c(O)c3c(c(O)c1C2=O)C[C@@](O)(C(=O)CO)C[C@@H]3O[C@H]1C[C@H](N)[C@H](O[C@@H]2CCCCO2)[C@H](C)O1`, 7.69 µM (active).
In the case of `COCCOc1ccc2c(c1)ncn2-c1ccc2cccc(N3CCC(N)CC3)c2n1`, the Potency is 6.11 µM (active).
Consider `O=C(c1ccc(F)c(F)c1Nc1ccc(I)cc1F)N1CC(O)([C@@H]2CCCCN2)C1`, for which the Potency was 17.2 µM (active).
On the same count and under the same terms, with `Cc1cnc(Nc2ccc(CN3CCOCC3)cc2)nc1Nc1cccc(S(=O)(=O)NC(C)(C)C)c1` the figure was 4.32 µM (active).
The same measure, in the same setting: the result for `CC(C)C[C@H](NC(=O)[C@H](Cc1ccccc1)NC(=O)c1cnccn1)B(O)O` reads 0.0611 µM (active).
On to `CC[C@H](Nc1ncnc2nc[nH]c12)c1nc2cccc(F)c2c(=O)n1-c1ccccc1`, for which the activity change, negative = viability loss is 8.76% [at 10.7 µM] (inactive).
In the case of `Nc1ccn([C@@H]2O[C@H](CO)[C@@H](O)C2(F)F)c(=O)n1`, the Potency was 0.0306 µM (active).
On the same count and under the same terms, the result for `S=c1nc[nH]c2nc[nH]c12` reads 3.85 µM (active).
On the same count and under the same terms, with `Oc1cn2c(n1)Nc1ccc(Cl)c(Cl)c1C2` the entry was “inactive”; with `CCC1=CC2CN(C1)Cc1c([nH]c3ccccc13)[C@@](C(=O)OC)(c1cc3c(cc1OC)N(C)[C@H]1[C@@](O)(C(=O)OC)[C@H](OC(C)=O)[C@]4(CC)C=CCN5CC[C@]31[C@@H]54)C2` (some centres undefined), 0.376 µM (active); with `Cc1cc(C2CCCCC2)n(O)c(=O)c1`, 9.94 µM (active).
On to `NS(=O)(=O)OC[C@@H]1C[C@@H](n2ccc3c(N[C@H]4CCc5ccccc54)ncnc32)C[C@@H]1O`, for which the Potency was 1.72 µM (active).
Same read-out and setting: with `O=c1[nH]c(=O)n([C@H]2C[C@H](O)[C@@H](CO)O2)cc1Br` the entry was “inactive”.
On the same count and under the same terms, the result for `CCN(CC)CCOc1ccc(/C(=C(\Cl)c2ccccc2)c2ccccc2)cc1` reads 398 µM (active).
The same measure, in the same setting: the result for `COc1cc(N2CCC(N)CC2)ccc1Nc1ncc(Cl)c(-c2c[nH]c3ccccc23)n1` reads “inactive”; that for `CN1CCN(c2ccc(OC(F)(F)F)c(Nc3ncc4c(n3)-c3c(c(C(N)=O)nn3CCO)CC4)c2)CC1`, 0.217 µM (active); that for `CC[C@@]1(O)C(=O)OCc2c1cc1n(c2=O)Cc2c-1nc1ccccc1c2/C=N/OC(C)(C)C`, 0.0153 µM (active).
Turning to `CNc1nc(Nc2ccc(C(=O)N3CCOCC3)cc2OC)ncc1Cl`, the Potency entry is “inactive”.
As for `CN(C)C(CCOc1cccc2ccccc12)c1ccccc1` (centres undefined), the Potency result was “inactive”.
Same read-out and setting: the result for `O=C(CCCCCCC(=O)Nc1ccccc1)NO` reads 3.06 µM (active); that for `C#C[C@]1(O)CC[C@H]2[C@@H]3CCC4=CC(=O)CC[C@@H]4[C@H]3CC[C@@]21CC`, “inactive”.
